Bioassay records: PubChem BioAssay, National Center for Advancing Translational Sciences (NCATS)
Chronic BCR inh – qHTS Assay to Find Inhibitors of Chronic Active B-Cell Receptor Signaling; ABC-DLBCL IkBa-CBG/CBR reporter, luminescence ratio, 4 h; Potency, µM (titrated, usually from 46.1 µM), without a hit: at the top dose activity change, negative = inhibition, actives largely listed as inhibitors; actives 0.05% (n = 340,000); active means well fitted inhibition curve with a large enough effect in the signal ratio, with a control signal flat, not every such curve was filed as active; inconclusive means small, poorly fitted or top-dose-only effect, or effect the other way, or a change in a side signal; the % refers to the signal ratio;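 further: potency means the concentration at half of the fitted maximal effect; plate controls were basal doxycycline-induced cells for no effect and cells given 10 µM MG132 for full effect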
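Doxycycline induced both beetle luciferases in TMD8 lymphoma cells; IKK-driven degradation limits the IkappaBalpha-fused green signal, while red luminescence normalises for cell number and nonspecific effects. Compounds tested up to 46 uM, 4 hrs.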
MCF10A rereplic – A quantitative high throughput screen for small molecules that induce DNA re-replication in MCF 10a normal breast cells. actives 2.9% (n = 350,000). MCF 10A DNA re-replication, Hoechst nuclear intensity, 48 h. Potency, µM (series often up to 46.1 µM), inactives show top-dose activity, positive = re-replication, usual class: activators; further: potency means the concentration at half of the fitted maximal effect; % of control where 0% means no effect; nearly all actives have a fitted effect of over 50% in size
DT40 TDP1 no CPT – qHTS for Inhibitors of human tyrosyl-DNA phosphodiesterase 1 (TDP1): qHTS in cells in absence of CPT; DT40 Tdp1-/- hTDP1 cells, no CPT, ATP luminescence, 48 h; Potency, µM (top dose mostly 46.2 µM), for the others: top-dose activity change, negative = growth inhibition, actives largely listed as inhibitors; actives 15% (n = 420,000); AID 686978, 2013; further: potency means the concentration at half of the fitted maximal effect; on the % scale 0 is the no-effect control and ±100 the full control effect; nearly all actives have a fitted effect of over 55% in size
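Luminescent ATP content (CellTiter-Glo) served as the growth readout. Knockout chicken DT40 cells expressing human TDP1 were exposed to compounds without camptothecin for a minimum 48 hr at 37 °C.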
SW480 rerep – A quantitative high throughput screen for small molecules that induce DNA re-replication in SW480 colon adenocarcinoma cells | actives 1.8% (n = 340,000) | AID 624297, 2012 | SW480 DNA re-replication, Hoechst DNA content imaging, 48 h | Potency, µM (series often up to 46.1 µM), for the others: at the highest dose re-replication activation, most hits filed as activators; further: potency means the concentration at half of the fitted maximal effect; % of control where 0% means no effect; nearly all actives have a fitted effect of over 55% in size
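Quantitative HTS format with DMSO vehicle controls; 48 hr drug incubation at 37 C, then 40 min Hoechst staining and scanning imager measurement at 405 nm excitation.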
IL1B secr inh – qHTS for Inhibitors of Inflammasome Signaling: IL-1-beta AlphaLISA Primary Screen. activity change, % at 57.5 µM. actives 4.7% (n = 360,000). THP-1 LPS/ATP IL-1B secretion, AlphaLISA, 16 h; hits give low values; in the data active means activity change below about -50%; inconclusive means mostly about -30% to -49%; further: on the % scale 0 is the no-effect control and ±100 the full control effect
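THP-1 cells pretreated 1 hr with compounds (up to 57.5 uM final), then stimulated with LPS (250 ng/mL final) plus ATP (1.25 mM final); secreted IL-1B measured by AlphaLISA after 16 hr, decreased signal indicating inhibition.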
DT40 TDP1 CPT – qHTS for Inhibitors of human tyrosyl-DNA phosphodiesterase 1 (TDP1): qHTS in cells in presence of CPT; chicken DT40 Tdp1-/-;hTDP1 cells + 20 nM CPT, ATP luminescence, 48 h; Potency, µM (highest dose often 46.2 µM), for inactives: at the top dose activity change, negative = growth inhibition, usual class: inhibitors; actives 12% (n = 420,000); AID 686979, 2013; further: potency means the concentration at half of the fitted maximal effect; on the % scale 0 is the no-effect control and ±100 the full control effect; nearly all actives have a fitted effect of over 55% in size
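Chicken DT40 Tdp1-/- cells stably complemented with human TDP1 were seeded at 400 cells/well in medium containing 20 nM camptothecin, exposed to pin-transferred compounds, and grown at 37 °C for at least 48 hr. Viability was read as ATP luminescence.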
* marks the source's active call; other numbers are inactive results. This is a sample that favours compounds with a hit; in the whole collection about 19% have one here. Unless noted, the call rests on the fitted dose curve; in most records, active means well fitted curve in the direction sought with a large enough effect; inconclusive means small, poorly fitted or top-dose-only effect, or another doubt; inactive means no such curve, though single readings can be large; an effect the other way counts as inactive or inconclusive.

For COc1ccc2c(c1)sc(=N)n2C the results were Chronic BCR inh -16%, MCF10A rereplic inconclusive, DT40 TDP1 no CPT 18µM*, SW480 rerep inconclusive, IL1B secr inh 6 and DT40 TDP1 CPT 18µM*.
For Clc1ccc(Nc2nc(C3CC3)cs2)cc1 the results were Chronic BCR inh inconclusive, MCF10A rereplic 17%, DT40 TDP1 no CPT inconclusive, SW480 rerep -1%, IL1B secr inh 3 and DT40 TDP1 CPT -24%.
Screening O=C(Nc1nc(-c2ccc([N+](=O)[O-])cc2)cs1)c1c(F)cccc1F returned Chronic BCR inh 17%, MCF10A rereplic -1%, DT40 TDP1 no CPT 4.6µM*, SW480 rerep inconclusive, IL1B secr inh -6 and DT40 TDP1 CPT -3%.
`CCC(C)(C)n1nnnc1C(c1ccc(O)c(OC)c1)N1CCc2ccccc2C1` (configuration not stated) gave Chronic BCR inh inconclusive, MCF10A rereplic inconclusive, DT40 TDP1 no CPT 13µM*, SW480 rerep inconclusive, IL1B secr inh 17 and DT40 TDP1 CPT 7.3µM*.
`COC(=O)c1ccc(CNC(=O)COC(=O)/C=C/c2cccc(OC)c2)cc1` gave DT40 TDP1 no CPT -29%, IL1B secr inh 0 and DT40 TDP1 CPT inconclusive.
Screening COc1ccc(C(=O)NC(=S)NNC(=O)c2ccccc2C)cc1 returned MCF10A rereplic 1%, DT40 TDP1 no CPT inconclusive, SW480 rerep 4%, IL1B secr inh 27 and DT40 TDP1 CPT inconclusive.
Screening COc1ccc(Nc2cc(C(=O)NCCCN3CCN(C)CC3)c3ccccc3n2)cc1OC returned Chronic BCR inh inconclusive, MCF10A rereplic -3%, DT40 TDP1 no CPT -18%, SW480 rerep -5%, IL1B secr inh inconclusive and DT40 TDP1 CPT -15%.
Screening COc1ccc(OC)c2c(/C=C/c3ccc(N(C)C)cc3)ccnc12 returned DT40 TDP1 no CPT 6.3µM* and DT40 TDP1 CPT 10µM*.
For Cn1c2c(c(=O)n(C)c1=O)C(c1ccc(Br)cc1)C(C#N)=C(N)N2 (configuration not stated) the results were Chronic BCR inh 0%, MCF10A rereplic 1%, DT40 TDP1 no CPT 23µM*, SW480 rerep 1%, IL1B secr inh 13 and DT40 TDP1 CPT inconclusive.
`CCN1CCN(C(c2ccccc2)c2nnnn2Cc2ccc(OC)cc2)CC1` (configuration not stated) gave Chronic BCR inh 8%, MCF10A rereplic 1%, DT40 TDP1 no CPT -6%, SW480 rerep 2%, IL1B secr inh inconclusive and DT40 TDP1 CPT -17%.
`CC(C)CN1CCC2(CC1)CCN(S(=O)(=O)c1ccccc1)CC2` gave DT40 TDP1 no CPT 23µM* and DT40 TDP1 CPT inconclusive.
COc1ccccc1-n1c(C)cc(/C=C2\C(=N)N3N=C(CC(=O)N4CCOCC4)SC3=NC2=O)c1C was read as Chronic BCR inh 9%, MCF10A rereplic 1%, DT40 TDP1 no CPT inconclusive, SW480 rerep -17%, IL1B secr inh 9 and DT40 TDP1 CPT 18µM*.
CCOc1cc(C(=O)Nc2cc3c(cc2N2CCCC2)n(C)c(=O)n3C)cc(OCC)c1OCC was read as Chronic BCR inh -5%, MCF10A rereplic 20%, DT40 TDP1 no CPT 12%, SW480 rerep 15%, IL1B secr inh 0 and DT40 TDP1 CPT -7%.
COc1ccc(NC(=O)CN2CCCN(Cc3ccc(Cl)cc3)S2(=O)=O)cc1Cl was read as DT40 TDP1 no CPT 10µM* and DT40 TDP1 CPT 12µM*.
Screening COc1ccc(/C=N/Nc2ncnc3c2[nH]c2ccccc23)c(OC)c1OC returned Chronic BCR inh 3%, MCF10A rereplic inconclusive, DT40 TDP1 no CPT -29%, SW480 rerep -107%, IL1B secr inh 16 and DT40 TDP1 CPT -15%.
